Source: PubChem (Broad Institute)
These entries were drawn from the full list.
aSyn 5UTR act – Activators working through SNCA 5'UTR binding (MLPCN). alpha-synuclein 5'UTR reporter, activators screen. activity score, % (tested at 7.5 µM), hits read low. 300,000 tested, 7.1% active; in the data active = activity score below about -60%
Of the large screens only hits and unclear results are named; the others gave an inactive call.

Cn1nc(CC(=O)Nc2ccc(N3CCN(C(=O)OC(C)(C)C)CC3)cc2)c2ccccc2c1=O	none
Clc1ccc(OCc2noc(-c3ccsc3)n2)c(Cl)c1	aSyn 5UTR act -170
O=C(COc1cc(Cl)c(Cl)cc1Cl)Nc1cccc(O)c1	aSyn 5UTR act -90.4
Clc1ccc(-c2noc(CN3CCCC3)n2)cc1	aSyn 5UTR act -86
O=C(NCCS(=O)(=O)N1CCN(c2ccc(F)cc2)CC1)c1ccc(Br)o1	none
O=[N+]([O-])c1cc2c(c(CSc3ncccn3)c1)OCOC2	aSyn 5UTR act -63
CCOC(=O)c1cnc2c(ccc3ccccc32)c1NCCO	aSyn 5UTR act -96
Nc1nc(CCOc2ccc(F)cc2)cs1	aSyn 5UTR act -112
COc1ccc2c(c1OC)C(=O)N1c3ccccc3C(=O)N(c3ccccc3F)C21 (stereo not drawn)	none
COCC(C)n1c(C)cc(C(=O)CSc2ncccn2)c1C (stereo not drawn)	aSyn 5UTR act -75.9
COc1ccc2cc(C(=O)N3CCC(Cc4ccccc4)CC3)[nH]c2c1	aSyn 5UTR act -77
O=c1c2cccc(Cl)c2nc2n1Cc1ccccc1-2	aSyn 5UTR act -153.5
CCOc1cc(/C=C/C(=O)Nc2ccc(C(=O)NCCN(CC)CC)cc2)ccc1OCC(C)C	none
O=C(Nc1ccccc1F)Nc1ccc([N+](=O)[O-])cc1Cl	aSyn 5UTR act -125.4
COc1cc(C=O)ccc1OCc1cccc(Br)c1	aSyn 5UTR act -152
CC1CCN(C(=O)C2CC(c3ccc(F)cc3)=NO2)CC1 (stereo not drawn)	aSyn 5UTR act -88
CCN1CCN(S(=O)(=O)c2ccc(Cl)c(C(=O)NCCc3ccccc3)c2)CC1	aSyn 5UTR act -69
COC(=O)[C@H](Cc1ccccc1)NC(=O)c1cc(COc2c(F)cccc2F)on1	aSyn 5UTR act -85
CCOC(=O)c1cnc(-n2nc(C)cc2C)nc1NNc1ncc(-c2ccccc2)cn1	none
COc1ccccc1N1CCN(/N=C/c2ccc([N+](=O)[O-])cc2)CC1	aSyn 5UTR act -159.4
Cc1ccc(OCCCn2c(CO)nc3ccccc32)cc1	aSyn 5UTR act -62.1
Nc1ccc(C#Cc2ccc3oc4ccccc4c(=O)c3c2)cc1	aSyn 5UTR act -66.3
C/C(=N\NC(=O)c1ccn(C)n1)c1cccc(NC(=O)c2ccc(C)s2)c1	aSyn 5UTR act -101
CCCCNc1ncnc2c1cnn2-c1ccc(Cl)cc1	aSyn 5UTR act -137.3
COc1cc2nc(N3CCN(c4cc(C)ccc4C)CC3)nc(N)c2cc1OC	none
Cc1[nH]c2ccccc2c(=O)c1CN(C)Cc1ccccc1	aSyn 5UTR act -89
C/C(=N\Nc1nc(C)c(C)s1)c1ccc([N+](=O)[O-])cc1	aSyn 5UTR act -130
Cc1cc2cc(C=C(C#N)C#N)c(Cl)nc2cc1C	aSyn 5UTR act -75
Cc1ccc(NC(=O)C(=O)N2CCCC2)cc1Cl	aSyn 5UTR act -107
CC(C)(C)NC(=O)N1CCN(c2nc3ccc(Cl)cc3s2)CC1	aSyn 5UTR act -156
CCC(=O)n1nc(-c2ccc(OC)cc2)nc1NCc1cccs1	aSyn 5UTR act -102.4
Cc1ccc(S(=O)(=O)[N-]c2nc3ccccc3nc2-n2cc[n+](Cc3ccccc3)c2)cc1	aSyn 5UTR act -97
Cc1ccc2c(c1)=C(c1sc(N(C)c3ccc(O)cc3)nc1O)C(=O)N=2	aSyn 5UTR act -68
CCOc1ccc2nc(SCc3ccc(OC)cc3)sc2c1	aSyn 5UTR act -83
CN(C)/N=C/C=C1\CCC/C(=C/c2cccs2)C1=O	aSyn 5UTR act -173
COc1ccc(N=Cc2nc(-c3ccccc3)oc2OC(=O)c2ccccc2)cc1	aSyn 5UTR act -92
Clc1ccc(-c2noc(/C=C/c3ccccc3)n2)cc1	aSyn 5UTR act -94
CC(=C/c1ccccc1)/C=N/n1cnnc1	none
COc1ccc(OCCOc2ccccc2[N+](=O)[O-])cc1	aSyn 5UTR act -153
O=C1c2c(Br)c(Br)c(Br)c(Br)c2C(=O)N1c1ccccn1	aSyn 5UTR act -112.3
O=C(NCCc1ccc(F)cc1)c1ccc([N+](=O)[O-])cc1	aSyn 5UTR act -78
CSc1ccccc1NC(=O)COc1ccccc1C	aSyn 5UTR act -107
CC(=O)NCCc1nc2cc(NC(=O)c3ccc(F)cc3)ccc2n1C	aSyn 5UTR act -111
O=C(Nc1ccc(CN2CCCCC2)cc1)c1cccc(Br)c1	aSyn 5UTR act -72
Cc1ccc(NC(=O)CCc2c(C)nn(-c3ccc(N4CCOCC4)nn3)c2C)cc1F	aSyn 5UTR act -86
Cc1nc(-c2ccc(Cl)cc2)sc1C1(C)CC(c2cccc(F)c2)=NO1 (stereo not drawn)	aSyn 5UTR act -67.1
Cc1ccc(C)c(NC(=O)c2ccccn2)c1	aSyn 5UTR act -72.1
CCNc1nc(Oc2ccc(C#N)cc2)cc(C(F)(F)F)n1	none
NC(=O)c1ccc(-n2nnnc2Oc2ccccc2C(=O)N2CCOCC2)cc1	aSyn 5UTR act -108
NS(=O)(=O)c1ccc(N/N=C/c2cn(-c3ccccc3)nc2-c2ccccc2)c([N+](=O)[O-])c1	aSyn 5UTR act -121
Cc1ccc(-c2nc3sc4c(c3c(=O)n2N)CCCC4)cc1	aSyn 5UTR act -107
COc1ccc(Oc2cnc3ccccc3n2)cc1	aSyn 5UTR act -65
CCCCSc1ncc(C(=O)OCC)c(N)n1	aSyn 5UTR act -139.6
Cc1ccc(NCc2nc3ccccc3n2C)cc1	aSyn 5UTR act -111
COC(=O)c1sc(NC(=O)Cc2cccs2)nc1C	aSyn 5UTR act -69.1
Cc1ccc(N(O)C(=O)NCCCCNC(=O)N(O)c2ccc(C)cc2)cc1	aSyn 5UTR act -97
CN(C)CCCN(C(=O)c1ccc2c(c1)CCCC2)c1nc2c(F)cccc2s1	aSyn 5UTR act -157
Cc1ccc(-c2ccc3c(c2)S(=O)(=O)c2ccccc2C3=O)cc1	aSyn 5UTR act -156
COc1ccc(-n2nc([N+](=O)[O-])c(=NCc3ccco3)n2O)cc1	aSyn 5UTR act -83
COCCSc1nnc(NC(=O)C(C)(C)C)s1	aSyn 5UTR act -90
CCOC(=O)C1CCCN(C(=O)c2ccc3oc(CCc4ccccc4)nc3c2)C1 (stereo not drawn)	aSyn 5UTR act -72.2
Cc1ccc(N(C(=O)c2cc3ccccc3oc2=O)C2C=CS(=O)(=O)C2)cc1 (stereo not drawn)	aSyn 5UTR act -107
O=c1c(C=Nc2cccc(C(F)(F)F)c2)c[nH]n1-c1cccc(Cl)n1	aSyn 5UTR act -65
CCc1ccc(NC(=O)Nc2cnccn2)cc1	aSyn 5UTR act -104
Cc1ccc2nc3sc(C(=O)NCc4ccco4)c(N)c3cc2c1	aSyn 5UTR act -126.5
Nn1c(SCC(=O)Nc2ccc(F)cc2F)nnc1C1CCCCC1	aSyn 5UTR act -64
O=C(N[C@@H](Cc1c[nH]c2ccccc12)C(=O)NC1CC1)c1ccccc1Cl	aSyn 5UTR act -160
O=[N+]([O-])c1ccccc1OCCOc1ccccc1[N+](=O)[O-]	aSyn 5UTR act -138
O=C(Nc1ccc2nn(-c3ccccc3)nc2c1)c1ccc2c(c1)OCCO2	aSyn 5UTR act -82.3
Cc1nn2c(nc(N3CCCCC3)c3ccccc32)c1C=O	none
N/C(=N\OC(=O)c1ccco1)c1ccccc1	aSyn 5UTR act -275
Cc1noc(C)c1COC(=O)c1ccc(-c2nc3ccccc3s2)s1	aSyn 5UTR act -206
Clc1ccc(-n2ncc3c(NCc4ccccn4)ncnc32)cc1	aSyn 5UTR act -123.2
Cc1noc(/C=C/c2ccccn2)c1[N+](=O)[O-]	aSyn 5UTR act -211.4
O=C(Nc1nccs1)c1cc([N+](=O)[O-])ccc1Cl	aSyn 5UTR act -68
CC(=O)c1c(C)[nH]c(C(=O)Nc2ccc(C)cn2)c1C	none
Brc1ccc(-c2csc(/N=C/N3CCOCC3)n2)cc1	aSyn 5UTR act -90
Cc1c(NS(C)(=O)=O)cccc1-c1nc2cccnc2s1	aSyn 5UTR act -64.4
